Measurements published in PubChem BioAssay (EPA / NIEHS).
Results filed as inconclusive are left out. Active and inactive are the calls of the source. The calls were made as follows, unless noted: active = hit-call score of the fitted dose curve at least 0.9, where 1 is the maximum; inconclusive = response in the unintended direction; inactive = score below 0.9.

What was measured:
[1] = biological target: Estrogen receptor (Homo sapiens) (UniProt P03372); test: OT_ERa_GFPERaERE_0480: Odyssey Thera (OT) 8-hour HeLa Transcription Induction Assay for Estrogen Receptor (AID 2283381; active = hit-call score of the fitted dose curve at least 0.9, where 1 is the maximum; inactive = score below 0.9)
Sequence of Estrogen receptor (Homo sapiens) (P03372 whole entry, looked up): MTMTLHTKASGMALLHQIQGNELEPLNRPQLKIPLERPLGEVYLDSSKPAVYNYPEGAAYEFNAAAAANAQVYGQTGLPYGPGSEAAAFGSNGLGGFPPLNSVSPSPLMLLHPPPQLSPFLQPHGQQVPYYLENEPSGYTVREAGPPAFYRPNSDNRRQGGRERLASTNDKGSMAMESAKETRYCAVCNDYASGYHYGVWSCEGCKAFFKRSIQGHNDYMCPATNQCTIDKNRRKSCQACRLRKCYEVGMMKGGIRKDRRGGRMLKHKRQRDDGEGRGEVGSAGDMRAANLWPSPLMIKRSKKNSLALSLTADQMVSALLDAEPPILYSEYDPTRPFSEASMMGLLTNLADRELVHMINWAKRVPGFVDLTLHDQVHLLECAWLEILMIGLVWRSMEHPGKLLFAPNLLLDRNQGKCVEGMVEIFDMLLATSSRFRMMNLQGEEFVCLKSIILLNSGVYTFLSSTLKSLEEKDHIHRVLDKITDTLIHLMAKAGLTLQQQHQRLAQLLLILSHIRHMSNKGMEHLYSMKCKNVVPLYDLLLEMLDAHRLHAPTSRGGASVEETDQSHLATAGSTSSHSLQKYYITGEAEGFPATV
Summary of the method: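 An 8 h HeLa transcription-induction format with a GFP reporter under ERE control, read by fluorescence microscopy; single endpoint fitted positively with DMSO as baseline.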

[2] = biological target: rat Serotonin Transporter (SERT), Slc6a4 (gene 25553) (UniProt P31652); test: NVS_TR_rSERT: NovaScreen (NVS) Transporter Assay for rat Serotonin Transporter (SERT) (AID 2283375)
Sequence of rat Serotonin Transporter (SERT), Slc6a4 (gene 25553) (P31652 whole entry, looked up): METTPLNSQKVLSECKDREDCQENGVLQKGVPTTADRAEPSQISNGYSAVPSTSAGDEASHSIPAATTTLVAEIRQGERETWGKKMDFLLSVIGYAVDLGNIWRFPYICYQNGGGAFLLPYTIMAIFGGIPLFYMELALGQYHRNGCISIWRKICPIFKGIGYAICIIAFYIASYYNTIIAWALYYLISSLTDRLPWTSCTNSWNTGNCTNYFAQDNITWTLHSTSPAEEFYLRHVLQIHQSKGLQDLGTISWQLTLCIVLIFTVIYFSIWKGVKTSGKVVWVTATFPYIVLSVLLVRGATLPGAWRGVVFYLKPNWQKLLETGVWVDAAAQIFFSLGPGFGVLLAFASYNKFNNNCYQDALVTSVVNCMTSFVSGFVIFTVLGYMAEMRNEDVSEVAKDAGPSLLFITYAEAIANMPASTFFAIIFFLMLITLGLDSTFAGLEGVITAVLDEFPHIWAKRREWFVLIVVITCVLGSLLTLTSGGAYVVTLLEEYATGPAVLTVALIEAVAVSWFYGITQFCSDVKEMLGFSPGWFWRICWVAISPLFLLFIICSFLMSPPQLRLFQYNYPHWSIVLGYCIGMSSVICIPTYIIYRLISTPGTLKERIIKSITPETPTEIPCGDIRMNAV
Summary of the method: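 Rat forebrain membranes; radioligand displacement at SERT read by filter-based scintillation counting, 1 h after dosing. Screened in duplicate at 25 uM, actives then run in concentration series; loss of signal versus DMSO baseline.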

[3] = biological target: human Norepinephrine Transporter (NET), SLC6A2 (gene 6530) (UniProt P23975); test: NVS_TR_hNET: NovaScreen (NVS) Transporter Assay for human Norepinephrine Transporter (NET) (AID 2283377);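 also: cell-free membrane protein extracted from CHO cells expressing human NET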;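 as to AC50: displacement of radioligand from human NET seen as loss of scintillation signal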
Sequence of human Norepinephrine Transporter (NET), SLC6A2 (gene 6530) (P23975 whole entry, looked up): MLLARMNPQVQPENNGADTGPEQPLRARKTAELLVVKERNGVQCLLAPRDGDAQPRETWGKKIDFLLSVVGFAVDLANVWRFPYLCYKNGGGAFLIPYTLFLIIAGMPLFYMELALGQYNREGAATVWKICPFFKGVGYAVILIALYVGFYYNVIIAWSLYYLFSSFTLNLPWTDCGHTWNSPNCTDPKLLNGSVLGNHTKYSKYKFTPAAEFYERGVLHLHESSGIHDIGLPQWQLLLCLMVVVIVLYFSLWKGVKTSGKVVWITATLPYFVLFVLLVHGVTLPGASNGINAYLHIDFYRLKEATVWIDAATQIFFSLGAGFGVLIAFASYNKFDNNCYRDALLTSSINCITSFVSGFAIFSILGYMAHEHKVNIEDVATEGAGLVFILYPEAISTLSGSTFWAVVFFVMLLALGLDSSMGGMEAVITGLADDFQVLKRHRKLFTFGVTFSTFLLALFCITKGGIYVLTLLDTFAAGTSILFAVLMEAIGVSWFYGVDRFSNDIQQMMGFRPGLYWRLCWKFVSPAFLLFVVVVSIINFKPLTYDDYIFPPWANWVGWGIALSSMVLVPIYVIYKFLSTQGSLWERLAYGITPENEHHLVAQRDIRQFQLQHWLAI
Summary of the method: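 In this cell-free binding screen, chemicals at 25 uM (duplicate) compete with a radioligand for CHO-derived human NET over 1 hour, with filter-based radiodetection.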

[4] = biological target: mouse Estrogen Receptor alpha (Era), Esr1 (gene 13982) (UniProt P19785); test: NVS_NR_mERa: NovaScreen (NVS) Nuclear Receptor Binding Assay for mouse Estrogen Receptor alpha (Era) (AID 2283378);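 also: hit means loss of bound radioligand signal relative to DMSO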
Sequence of mouse Estrogen Receptor alpha (Era), Esr1 (gene 13982) (P19785 whole entry, looked up): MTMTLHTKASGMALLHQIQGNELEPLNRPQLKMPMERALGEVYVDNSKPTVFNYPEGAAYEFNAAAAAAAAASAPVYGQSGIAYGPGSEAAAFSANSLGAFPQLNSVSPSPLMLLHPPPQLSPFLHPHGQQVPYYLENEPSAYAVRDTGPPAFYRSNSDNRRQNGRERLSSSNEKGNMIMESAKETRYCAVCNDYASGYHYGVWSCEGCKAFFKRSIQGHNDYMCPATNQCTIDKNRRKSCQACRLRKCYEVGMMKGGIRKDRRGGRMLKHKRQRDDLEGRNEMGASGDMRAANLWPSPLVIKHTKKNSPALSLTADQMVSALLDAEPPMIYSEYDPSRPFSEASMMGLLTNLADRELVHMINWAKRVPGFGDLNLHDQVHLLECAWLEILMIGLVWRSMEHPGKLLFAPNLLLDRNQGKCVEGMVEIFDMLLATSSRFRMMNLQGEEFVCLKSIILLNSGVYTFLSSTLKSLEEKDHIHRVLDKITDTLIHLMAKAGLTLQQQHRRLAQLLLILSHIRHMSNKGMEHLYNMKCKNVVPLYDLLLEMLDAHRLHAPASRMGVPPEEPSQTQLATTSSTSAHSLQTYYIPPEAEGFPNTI
Summary of the method: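 Cell-free radioligand competitive displacement binding, read by filter-based scintillation counting 18 h after dosing. Primary screen run in duplicate at 25 uM, actives retested in concentration series; loss of signal versus DMSO.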

[5] = biological target: Estrogen receptor beta (Homo sapiens) (UniProt Q92731); test: OT_ER_ERbERb_1440: Odyssey Thera (OT) 24-hour HEK293T Protein-Complementation Assay for Estrogen Receptor-beta/-beta Homodimer (AID 2283380);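 also: fluorescence gain from ER beta LBD homodimer complementation read by laser scanning cytometry; scored as signal increase over DMSO baseline for both agonists and antagonists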
Sequence of Estrogen receptor beta (Homo sapiens) (Q92731 whole entry, looked up, the tested form may be a part): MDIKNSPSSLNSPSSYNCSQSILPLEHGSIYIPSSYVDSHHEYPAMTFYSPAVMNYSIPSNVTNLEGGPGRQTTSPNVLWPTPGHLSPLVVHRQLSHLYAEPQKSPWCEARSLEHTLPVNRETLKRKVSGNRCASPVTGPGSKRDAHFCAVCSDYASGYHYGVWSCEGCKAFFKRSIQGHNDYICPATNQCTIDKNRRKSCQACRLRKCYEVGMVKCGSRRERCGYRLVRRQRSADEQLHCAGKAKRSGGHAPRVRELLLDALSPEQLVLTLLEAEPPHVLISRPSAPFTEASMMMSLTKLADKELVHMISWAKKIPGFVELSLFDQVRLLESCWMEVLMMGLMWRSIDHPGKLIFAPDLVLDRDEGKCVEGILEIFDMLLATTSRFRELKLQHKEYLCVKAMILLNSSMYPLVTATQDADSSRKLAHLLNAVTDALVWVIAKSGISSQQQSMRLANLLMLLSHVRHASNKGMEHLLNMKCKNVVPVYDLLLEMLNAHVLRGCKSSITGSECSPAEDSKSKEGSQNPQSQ
Summary of the method: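 HEK293T cells stably expressing human ER-beta LBD (aa 310-547) PCA homodimer pair, dosed 24 h; formaldehyde-fixed, Draq5-stained. Readout: increase in nuclear (agonist) or nuclear plus cytoplasmic (antagonist) fluorescence intensity versus DMSO, gain-of-signal fitting.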

[6] = biological target: Peroxisome proliferator-activated receptor gamma (Homo sapiens) (UniProt P37231); test: NVS_NR_hPPARg: NovaScreen (NVS) Nuclear Receptor Binding Assay for human Peroxisome Proliferator-activated Receptor gamma (PPARg) (AID 2283370)
Sequence of Peroxisome proliferator-activated receptor gamma (Homo sapiens) (P37231 whole entry, looked up): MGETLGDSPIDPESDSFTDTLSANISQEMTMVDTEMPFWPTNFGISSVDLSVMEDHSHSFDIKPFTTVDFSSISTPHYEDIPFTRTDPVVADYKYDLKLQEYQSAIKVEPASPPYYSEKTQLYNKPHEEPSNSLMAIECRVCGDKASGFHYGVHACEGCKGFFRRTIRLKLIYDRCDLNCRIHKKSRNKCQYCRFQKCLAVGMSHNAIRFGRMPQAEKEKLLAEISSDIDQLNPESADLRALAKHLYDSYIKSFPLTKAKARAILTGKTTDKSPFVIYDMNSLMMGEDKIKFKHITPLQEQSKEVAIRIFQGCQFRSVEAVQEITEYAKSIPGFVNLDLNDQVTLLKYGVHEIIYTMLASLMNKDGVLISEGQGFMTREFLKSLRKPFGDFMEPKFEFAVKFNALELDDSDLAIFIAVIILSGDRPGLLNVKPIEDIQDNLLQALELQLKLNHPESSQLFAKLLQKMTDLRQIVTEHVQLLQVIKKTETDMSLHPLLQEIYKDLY
Summary of the method: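 Cell-free fluorescence polarization binding to human PPARg protein, read 2 h after dosing. Primary screen in duplicate at 25 uM, actives followed in concentration series; loss of signal relative to DMSO scored.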

[7] = biological target: Agonist Androgen Response Element (ARE), AR (gene 367) (UniProt P10275); test: OT_AR_ARELUC_AG_1440: Odyssey Thera (OT) 24-hour CHO-K1 Luciferase Assay for Agonist Androgen Response Element (ARE) (AID 2283379)
Sequence of Agonist Androgen Response Element (ARE), AR (gene 367) (P10275 whole entry, looked up): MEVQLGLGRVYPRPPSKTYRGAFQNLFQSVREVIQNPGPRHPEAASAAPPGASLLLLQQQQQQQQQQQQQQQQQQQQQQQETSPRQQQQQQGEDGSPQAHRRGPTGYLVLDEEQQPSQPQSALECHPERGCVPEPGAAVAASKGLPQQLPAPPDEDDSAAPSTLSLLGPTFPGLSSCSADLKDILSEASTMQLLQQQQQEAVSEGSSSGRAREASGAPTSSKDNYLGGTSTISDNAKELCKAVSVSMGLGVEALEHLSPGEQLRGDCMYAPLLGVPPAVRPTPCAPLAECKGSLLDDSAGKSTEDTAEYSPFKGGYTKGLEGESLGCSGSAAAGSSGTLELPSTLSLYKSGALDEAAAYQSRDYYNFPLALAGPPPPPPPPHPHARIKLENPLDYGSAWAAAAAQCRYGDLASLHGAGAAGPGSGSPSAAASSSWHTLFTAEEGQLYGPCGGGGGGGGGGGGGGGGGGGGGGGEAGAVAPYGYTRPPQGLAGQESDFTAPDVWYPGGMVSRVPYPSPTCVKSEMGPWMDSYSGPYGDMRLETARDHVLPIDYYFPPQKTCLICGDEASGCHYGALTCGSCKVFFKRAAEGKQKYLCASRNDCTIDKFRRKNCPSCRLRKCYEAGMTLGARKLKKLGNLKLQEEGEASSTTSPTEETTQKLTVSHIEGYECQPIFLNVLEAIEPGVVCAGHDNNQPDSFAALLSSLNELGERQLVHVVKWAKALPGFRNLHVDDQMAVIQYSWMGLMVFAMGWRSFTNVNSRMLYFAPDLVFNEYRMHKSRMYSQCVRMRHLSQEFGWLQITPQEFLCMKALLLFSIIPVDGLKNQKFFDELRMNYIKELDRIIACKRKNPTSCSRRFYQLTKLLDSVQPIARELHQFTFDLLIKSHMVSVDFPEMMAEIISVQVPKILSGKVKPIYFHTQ
Summary of the method: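 Luminescence increase above DMSO, read after a 24 h compound treatment of CHO-K1 cells expressing an androgen response element luciferase reporter, gives the single primary endpoint; concentration-response fitting used the positive direction.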

[8] = biological target: guinea pig Sigma Receptor, Non-selective Binding, SIGMAR1 (gene 100135589) (UniProt Q60492); test: NVS_OR_gSIGMA_NonSelective: NovaScreen (NVS) Nuclear Receptor Binding Assay for guinea pig Sigma Receptor, Non-selective Binding (AID 2283367)
Summary of the method: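 Test chemicals were screened in duplicate at 25 uM, then in concentration series if active, against radioligand binding to guinea pig brain membranes; filtration and scintillation counting at 1 h measured remaining bound ligand.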

[9] = test system: guinea pig Dopamine Transporter (DAT), gene 100714898; test: NVS_TR_gDAT: NovaScreen (NVS) Transporter Assay for guinea pig Dopamine Transporter (DAT) (AID 2283369);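 also: active compounds lower bound radioligand signal relative to DMSO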
Experimental: NVS_TR_gDAT is a biochemical, single-readout assay that uses extracted gene-proteins from Guinea pig striatal membranes in a tissue-based cell-free assay. Measurements were taken 2 hours after chemical dosing in a 48-well plate.NVS_TR_gDAT is one of one assay component(s) measured or calculated from the NVS_TR_gDAT assay. It is designed to make measurements of radioligand binding, a form of binding reporter, as detected with scintillation counting signals by Filter-based radiodetection technology.Data from the assay component NVS_TR_gDAT was analyzed into 1 assay endpoint. This assay endpoint, NVS_TR_gDAT, was analyzed in the positive analysis fitting direction relative to DMSO as the negative control and baseline of activity. Using a type of binding reporter, loss-of-signal activity can be used to understand changes in the binding as they relate to the gene Slc6a3. Furthermore, this assay endpoint can be referred to as a primary readout, because the performed assay has only produced 1 assay endpoint. To generalize the intended target to other relatable targets, this assay endpoint is annotated to the transporter intended target family, where the subfamily is neurotransmitter transporter.
Binding assays used specific radioligands (tritiated, iodinated) with non-radioactive competitive displacement ligands in agonist or antagonist protocols (as indicated) and various reference compounds and inhibitors to titrate specific binding to receptors and transporters. Most enzyme assays (CYPs, kinases, phosphatases, proteases, HDACs) used recombinant protein and specific substrates (fluorescence mostly, some colorimetric and radioactive) and inhibitors, followed by a biochemical separation of substrate and product. All assays for the biochemical HTS were initially run in duplicate at a single concentration (10 uM for CYP450 assays and 25 uM for all others). Assay-chemical combinations meeting a pre-defined threshold (e.g., 30% inhibition and other criteria defined below) were then run in singleton concentration-response format with maximum concentration of 20 uM for CYPs and 50 uM for all others. Each assay was run with positive and negative controls, and concurrent controls on every plate. The follow-up (secondary) screen tested active chemical-pairs in concentration series, as well as a few additional assays not tested in the primary screen, some selected negative inactives, and several cases re-run in the concentration series for confirmatory purposes.

[10] = biological target: human Dopamine Transporter (DAT), SLC6A3 (gene 6531) (UniProt Q01959); test: NVS_TR_hDAT: NovaScreen (NVS) Transporter Assay for human Dopamine Transporter (DAT) (AID 2283374);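 also: activity means loss of bound radioligand signal relative to DMSO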
Sequence of human Dopamine Transporter (DAT), SLC6A3 (gene 6531) (Q01959 whole entry, looked up): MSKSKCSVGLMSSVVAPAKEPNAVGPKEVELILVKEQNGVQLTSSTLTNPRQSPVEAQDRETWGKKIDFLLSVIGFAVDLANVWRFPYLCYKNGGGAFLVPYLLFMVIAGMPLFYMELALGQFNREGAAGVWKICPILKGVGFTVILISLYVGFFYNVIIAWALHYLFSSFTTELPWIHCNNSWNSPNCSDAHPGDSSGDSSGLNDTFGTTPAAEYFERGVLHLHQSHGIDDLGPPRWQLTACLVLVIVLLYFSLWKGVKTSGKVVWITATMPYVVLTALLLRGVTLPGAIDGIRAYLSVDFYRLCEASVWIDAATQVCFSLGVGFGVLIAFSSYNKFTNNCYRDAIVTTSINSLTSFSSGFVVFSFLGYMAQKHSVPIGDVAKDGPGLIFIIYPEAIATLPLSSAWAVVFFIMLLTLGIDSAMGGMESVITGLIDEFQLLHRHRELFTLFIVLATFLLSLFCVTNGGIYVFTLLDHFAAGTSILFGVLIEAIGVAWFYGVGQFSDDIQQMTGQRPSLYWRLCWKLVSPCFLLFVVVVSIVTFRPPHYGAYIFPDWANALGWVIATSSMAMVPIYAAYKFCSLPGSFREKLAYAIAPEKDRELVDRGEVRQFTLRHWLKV
Summary of the method: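 Extracted human SLC6A3 protein incubated 1 h with radioligand and test chemical; bound fraction separated on filters and counted. Single 25 uM duplicate screen preceded concentration-response follow-up; positive and negative controls on every plate.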

OC[C@@H](O)[C@@H](O)[C@H](O)[C@@H](O)CO
outcome [1]: inactive

C#C[C@]1(O)CC[C@H]2[C@@H]3CCc4cc(OC)ccc4[C@H]3CC[C@@]21C
AC50 [2]: 19 µM (active) | AC50 [3]: 3.99 µM (active) | outcome [4]: inactive | AC50 [1]: 0.0277 µM (active)

CCCCCCOC(=O)c1ccccc1O
outcome [5]: inactive | outcome [1]: inactive

CC(CCl)OP(=O)(OC(C)CCl)OC(C)CCl (stereo not drawn)
outcome [6]: inactive | outcome [5]: inactive | outcome [1]: inactive

CCCCCCC(C)OC(=O)CCCCC(=O)OC(C)CCCCCC (stereo not drawn)
outcome [7]: inactive | outcome [5]: inactive | outcome [1]: inactive

O[Si](c1ccccc1)(c1ccccc1)c1ccccc1
AC50 [3]: 25 µM (active)

CCCCCCCCCCCCCCCC[N+](C)(C)Cc1ccccc1
AC50 [8]: 1.23 µM (active) | AC50 [9]: 17.3 µM (active) | AC50 [10]: 1.89 µM (active) | outcome [2]: inactive | AC50 [3]: 2.45 µM (active)

c1ccc(B(c2ccccc2)c2ccccc2)cc1
outcome [4]: inactive | outcome [1]: inactive

CCCCCCOC(=O)c1ccccc1
outcome [5]: inactive | outcome [1]: inactive

CN(C)Cc1ccccc1O
outcome [5]: inactive | outcome [1]: inactive

Cc1ccc(S(=O)(=O)NCl)cc1
outcome [5]: inactive | outcome [1]: inactive

CCN(Cc1cccc(S(=O)(=O)O)c1)c1ccc(C(=C2C=CC(=[N+](CC)Cc3cccc(S(=O)(=O)O)c3)C=C2)c2ccc(O)cc2S(=O)(=O)[O-])cc1
AC50 [6]: 8.78 µM (active) | outcome [5]: inactive | outcome [1]: inactive

[Co]
outcome [7]: inactive | outcome [5]: inactive | outcome [1]: inactive

O=C(OCCOCCOCCOC(=O)c1ccccc1)c1ccccc1
outcome [5]: inactive | outcome [1]: inactive

CC(C)c1ccccc1N
outcome [3]: inactive

CCCCNc1ccccc1
outcome [10]: inactive

COC(=O)C1CCC(C(=O)OC)CC1 (stereo not drawn)
outcome [5]: inactive | outcome [1]: inactive

C1COCCN1
outcome [5]: inactive | outcome [1]: inactive

CC/C=C\CCOC(C)=O
outcome [5]: inactive | outcome [1]: inactive

CO[Si](OC)(c1ccccc1)c1ccccc1
outcome [3]: inactive

CCN(CC)c1ccc2c(C)cc(=O)oc2c1
AC50 [9]: 13.6 µM (active) | AC50 [10]: 20.2 µM (active) | AC50 [3]: 25 µM (active)

CC(Cc1ccc(O)c(O)c1)C(C)Cc1ccc(O)c(O)c1 (stereo not drawn)
AC50 [6]: 4.91 µM (active) | AC50 [4]: 1.82 µM (active) | AC50 [5]: 11.9 µM (active) | AC50 [1]: 11.9 µM (active)

CNC(=S)NC
outcome [7]: inactive | outcome [1]: inactive

O=S(=O)(O)c1ccc2ccccc2c1
outcome [1]: inactive

CCCCC(CC)COP(=O)(O)OCC(CC)CCCC (stereo not drawn)
outcome [6]: inactive | outcome [4]: inactive | outcome [1]: inactive

CC(C)OC(=O)c1ccccc1C(=O)OC(C)C
outcome [1]: inactive

Nc1ccc(Oc2cccc(Oc3ccc(N)cc3)c2)cc1
AC50 [9]: 3.46 µM (active) | AC50 [10]: 1.02 µM (active) | outcome [3]: inactive

Cc1cc(C)cc(O)c1
outcome [5]: inactive | outcome [1]: inactive

C(=C(c1ccccc1)c1ccccc1)c1ccccc1
AC50 [4]: 8.44 µM (active) | AC50 [5]: 1.59 µM (active) | AC50 [1]: 1.61 µM (active)

CCCCOc1ccc(N)cc1
AC50 [5]: 25.2 µM (active) | outcome [1]: inactive

Oc1ccc(Nc2ccccc2)cc1
AC50 [9]: 12.1 µM (active) | AC50 [10]: 6.97 µM (active) | AC50 [3]: 11.9 µM (active) | outcome [4]: inactive

Cc1cccc(N(C)C)c1
outcome [2]: inactive
